Calls of active or inactive are those of the source. How the source made its calls: active means hit-call score of the fitted dose curve at least 0.9, where 1 is the maximum; inactive means score below 0.9.
Each compound was assayed on ABC Transporter (ABCB1), ABCB1 (gene 5243) (assay: LTEA_HepaRG_ABCB1: Life Technologies and Expression Analysis (LTEA) Assay for ABC Transporter (ABCB1) using HepaRG (AID 2283460)). Settings: mRNA level, 48 h; actives raise or lower the signal.
Protocol: LTEA_HepaRG is a cell based, multiplexed-readout assay that uses HepaRG, a human liver cell line, with measurements taken at 48 hours after chemical dosing on a 96-well plate.LTEA_HepaRG_ABCB1 is one of 102 assay component(s) measured in the LTEA HepaRG cell culture assay. It is a marker of Steatosis/NR mediated transport.Data from the assay component LTEA_HepaRG_ABCB1 was analyzed into 1 endpoint. This assay endpoint, LTEA_HepaRG_ABCB1, was analyzed with bidirectional fitting relative to DMSO as the negative control and baseline of activity. Using a type of inducible reporter, measures of mRNA induction for gain or loss-of-signal activity can be used to understand regulation of transcription factor activity. To generalize the intended target to other relatable targets, this assay endpoint is annotated to the transporter intended target family, where the subfamily is ABC transporter.
A total of 1060 chemcials from the ToxCast library were tested in eight-point concentration-response experiments. Cell culture and cytotoxicity assays were conducted at Thermo Fisher Scientific's Custom Services facility (Madison, WI). A single lot of human HepaRG cells (Thermo Fisher Scientific, Frederick, MD) was used for the cell culture experiments. 96-well format collagen type I coated plates of human HepaRG cells were prepared using established methods. Briefly, cryopreserved HepaRG cells were thawed, plated at a density of approximately 100,000 cells/well in HepaRG Thaw, Plate, and General Purpose media (HPRG770, Thermo Fisher Scientific), and incubated for 48 hours. 0.5% DMSO was selected as vehicle control to balance the requisite need of DMSO in HepaRG cultures to maintain differentiation (for example, baseline metabolism, proportions of hepatocytes vs. cholangiocytes), while enabling further hepatic receptor pathway activation (for example, PXR and CAR) in response to chemical exposure. 48 hours after plating, the culture medium was replaced with HepaRG Serum-Free Incudtion Media. Cells were exposed to each test chemical in duplicate and maintained in CO2 incubators for another 48 hours. Chemical plates were thawed to room temperature and 200x concentrations of treatment groups were prepared. 8-point conentration-reponse curves were made with the highest exposure at 100 uM, followed by half-log dilutions, all in 0.5% DMSO. Each test plate contained variouse controls, induction positive controls (1mM phenobarbital), cytotoxicity positive controls ([…] aflatoxin B1), vehicle controls (0.5% DMSO), and total lysis controls (0.5% DMSO). Cell morphology images were taken using an Essen IncuCyte FLR automated microscope, with six 96-well plates imaged in about 24 minutes. Images were captured and exported and JPEG files. Spent culture media was transfered to black-well plates for the LDH assay, and remaining media was sorted at -80 C for later use. Cells were treated with RLT buffer and frozen until shipped for gene expression analysis. Total RNA was isolated from the cell suspension in 75 uL of Buffer RLT (Qiagen, Germantown, MD 20874) by Quintiles/Expression Analysis (Durham, NC) using a custom isolation procedure. Total RNA from each plate well was transferred to a preamplification plate. Fluidigm's 96.96 Dynamic ArrayTM (Fluidigm, Amsterdam, the Netherlands) technology was used for gene expression analyses by quantitative reverse transcription polymerase chain reaction (qRT-PCR, performed by Quintiles/Expression Analysis, Durham, NC)89. Standard TaqManTM Assays (Applied Biosystems/ThermoFisher Scientific, Foster City, CA) were used to assess the expression of 93 genes selected based on their selectivity and sensitivity to important hepatic receptors known to be modulated by environmental chemicals; importance in human hepatocyte functionality; and hepatotoxicity. […]

Row | Structure (SMILES) | outcome | AC50
1 | CCOC(=O)CCC(=O)OCC | inactive | –
2 | Cc1nc(-c2ccc3c(c2)CCN(CCC2CCC(NC(=O)/C=C/c4ccc(F)cc4)CC2)CC3)no1 (stereo not given) | inactive | –
3 | COCCOCCOC | – | 2.83 µM (active)
4 | Cc1cccc([N+](=O)[O-])c1C | inactive | –
5 | CC(C)c1ccc(C(=O)N=C(N)N)cc1S(C)(=O)=O | – | 8.32 µM (active)
6 | CCOC(=O)C(C)(C)Oc1ccc(Cl)cc1 | inactive | –
7 | CCCCCCCCCCCC(=O)OC | inactive | –
8 | CN1CCN(Cc2cc(-c3ccc4[nH]c(=O)oc4c3)co2)[C@@H](c2ccc(F)cc2)C1 | inactive | –
9 | CC(=O)C(C)=CC1C(C)=CCCC1(C)C (stereo not given) | inactive | –
10 | Cc1ccc(C(C)C)c(O)c1 | inactive | –
11 | NCCO | inactive | –
12 | Cc1cc(NC(=O)C(=O)O)cc(C)c1Oc1ccc(O)c2c1CCC2 | inactive | –
13 | CCCCCCC(=O)OCC | inactive | –
14 | CC(CO)OC(C)CO (stereo not given) (tested in a mixture with another compound) | inactive | –
15 | Cc1cc(=O)[nH]c(=S)[nH]1 | inactive | –
16 | C[Si]1(C)O[Si](C)(C)O[Si](C)(C)O[Si](C)(C)O1 | inactive | –
17 | CCCCOC(=O)CCCCCCCCC(=O)OCCCC | inactive | –
18 | Cc1cccc(C)c1O | inactive | –
19 | CNC(=O)[C@H]1O[C@@H](n2cnc3c(NCc4cc(Cl)ccc4OCc4cc(C)no4)ncnc32)[C@H](O)[C@@H]1N | inactive | –
20 | COCCOC[C@H](CC1(C(=O)NC2CCC(C(=O)O)CC2)CCCC1)C(=O)Oc1ccc2c(c1)CCC2 (stereo not given in full) | inactive | –

Row | Structure (SMILES) | outcome | AC50
21 | Cc1ccccc1Cl | inactive | –
22 | CC1(C)NC(=O)NC1=O | inactive | –
23 | COc1cc(-c2nc(NC(=O)c3cc4cc(C)cc(C)c4n3CC(=O)O)sc2CCC2CCCCC2)c(OC)cc1Cl | – | 11.4 µM (active)
24 | Oc1ccc2c(c1)OC[C@@H](N1CCC(O)(c3ccc(F)cc3)CC1)[C@H]2O | inactive | –
25 | C[C@]12C=CC(=O)C=C1CC[C@@H]1[C@@H]2C(=O)C[C@@]2(C)[C@H]1CC[C@]2(O)C(=O)CO | – | 50 µM (active)
26 | FC(F)(F)C(F)(F)C(F)(F)C(F)(F)C(F)(F)C(F)(F)CCI | inactive | –
27 | O=[N+]([O-])C(CO)(CO)CO | inactive | –
28 | Cc1ccc(N(C)C)cc1 | inactive | –
29 | CCOc1ccc2c(c1)C(C)=CC(C)(C)N2 | – | 5.26 µM (active)
30 | Nc1ccccc1N | – | 68.9 µM (active)
31 | O=C(O)CCCCC(=O)O | inactive | –
32 | NS(=O)(=O)c1cc2c(cc1Cl)NCNS2(=O)=O | inactive | –
33 | Cc1c(C(=O)O)c(O)cc2c1C(=O)c1c(O)c([C@@H]3O[C@H](CO)[C@@H](O)[C@H](O)[C@H]3O)c(O)c(O)c1C2=O | inactive | –
34 | CCCc1cc(=O)[nH]c(=S)[nH]1 | inactive | –
35 | CC(=O)OC/C=C(\C)CCC=C(C)C | inactive | –
36 | CC(=O)Oc1ccccc1C(=O)O | inactive | –
37 | COc1ccc2c(c1)c(CC(=O)O)c(C)n2C(=O)c1ccc(Cl)cc1 | inactive | –
38 | OC[C@@H](O)[C@@H](O)[C@H](O)[C@H](O)CO | inactive | –
39 | CCCCCCCC=O | inactive | –
40 | CCNc1cccc(C)c1 | inactive | –
